Source: PubChem BioAssay
Giardia FBPA inh: blocks Giardia fructose-bisphosphate aldolase activity | Potency, µM (series often up to 59.6 µM), without a hit: at the highest dose activity, negative = inhibition, most hits filed as inhibitors | hit rate 0.71% among 290,000 | A8B2U2 | purified Giardia FBPA | AID 2451; note: potency is the fitted concentration of half-maximal effect; % is set by controls: 0 for no effect and ±100 for the full control effect; nearly all actives have a fitted effect of over 55% in size
Target sequence (A8B2U2 whole entry, looked up): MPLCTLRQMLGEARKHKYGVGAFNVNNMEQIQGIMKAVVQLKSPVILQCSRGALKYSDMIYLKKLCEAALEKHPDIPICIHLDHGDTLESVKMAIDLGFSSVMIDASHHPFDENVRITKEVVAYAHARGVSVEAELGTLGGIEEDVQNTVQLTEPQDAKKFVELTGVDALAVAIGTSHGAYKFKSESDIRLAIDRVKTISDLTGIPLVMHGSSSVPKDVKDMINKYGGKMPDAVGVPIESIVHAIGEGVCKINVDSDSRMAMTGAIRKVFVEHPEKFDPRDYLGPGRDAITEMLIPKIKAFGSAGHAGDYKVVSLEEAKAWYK
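Giardia FBPA (40 nM reagent) was preincubated 10 min at RT with compound (up to 57.5 uM final), then substrate plus GAPDH/TPI/NAD/arsenate coupling system with diaphorase/resazurin was added; resorufin fluorescence (525/598 nm) was read after 20 min.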
Pf growth 96h: P. falciparum growth inhibition at 96 hours. P. falciparum luciferase reporter growth, 96 h. Potency, µM (series often up to 28.7 µM), inactives show at the highest dose activity change, negative = inhibition, actives largely listed as inhibitors. hit rate 6.9% among 320,000; note: potency is the fitted concentration of half-maximal effect; % is set by controls: 0 for no effect and ±100 for the full control effect
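P. falciparum expressing integrated firefly luciferase grown in erythrocytes (2% hematocrit, 0.05% parasitemia final) with compounds for 96 hours at 37 C, 5% CO2. Growth inhibition read as loss of luminescence after adding luciferase detection reagent.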
NS1 inh: influenza NS1 inhibition; Potency, µM (series often up to 46.1 µM), inactives show top-dose activity, positive = more growth; hit rate 0.4% among 270,000; AID 2326; calls by dose curve; note: potency is the fitted concentration of half-maximal effect; actives are rising curves; nearly all actives have a fitted effect of over 50% in size
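Read-out: OD600 growth recovery of NS1-expressing budding yeast. Cells grown overnight at 30C in -URA glucose medium, washed, resuspended and diluted 1:100 in 2% galactose assay medium, pH 6.0. Same strain lacking NS1 served as positive control.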
Pf growth 48h: inhibits P. falciparum growth in the first generation, 48 h; P. falciparum luciferase growth in erythrocytes, 48 h; Potency, µM (titrated, usually from 28.7 µM), without a hit: at the highest dose activity change, negative = inhibition, most hits filed as inhibitors; hit rate 5.9% among 310,000; note: potency is the fitted concentration of half-maximal effect; % is set by controls: 0 for no effect and ±100 for the full control effect
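Growth was read as firefly luciferase luminescence after a 48 h, 37 C, 5% CO2 exposure of compounds to reporter-bearing P. falciparum cultures (0.1% parasitemia, 2% hematocrit final) in Albumax-supplemented RPMI 1640.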
Shiga toxin inh: blocks Shiga toxin action in Vero cells. inhibition, % at 38.7 µM. hit rate 9.2% among 290,000. Vero cells, Shiga toxin protein synthesis inhibition reporter; in the data active = inhibition mostly above about 28%, no sharp cut-off; inactive = mostly below about 43%; note: 0% is about no effect
Cycloheximide cs: counter-screen hit for Shiga toxin inhibitors, cycloheximide. hit rate 12% among 300,000. cell reporter, cycloheximide protein synthesis inhibition counterscreen. AID 2314. max response, %; in the data active = max response mostly above about 13%, no sharp cut-off; inactive = mostly below about 14%; note: read at 38.3 µM for the half of the compounds with a filed dose; 0% is about no effect
Numbers without * were called inactive; i = inactive; ? = inconclusive; / = no result shown; [ ] = dose if it differs, or a comment. Only some compounds are listed: those with a hit (about 21% of all), similar ones and a draw of the others. Unless noted, calls come from the whole dose curve; as a rule, active = well fitted curve in the direction sought with a large enough effect; inconclusive = small, poorly fitted or top-dose-only effect, or another doubt; inactive = no such curve, though single readings can be large; an effect the other way counts as inactive or inconclusive.

SMILES | Giardia FBPA inh | Pf growth 96h | NS1 inh | Pf growth 48h | Shiga toxin inh | Cycloheximide cs
Cc1noc(C)c1C(=O)N1CCC2(CCN(Cc3ccncc3)CC2)CC1 | -0.2% | / | / | / | / | /
CCN1CCc2c(OCC(=O)N3N=C(c4cccs4)CC3c3ccc(F)cc3)cccc2C1=O (stereo not given) | -2.2% | ? | 1.8% | 9.28µM* | -0.9 | -2.9
COC(=O)CCCC1=CC2=C(c3ccccc3)C(=O)C(C)(OC(=O)C3CCCC3)C(=O)C2=CN1C1CCCC1 (stereo not given) | ? | ? | 2.7% | ? | 2.0 | -2.6
CCCCn1c2ccccc2c2nnc(SCC(=O)NC3=NN=C(c4ccccc4)CS3)nc21 | 0.2% | ? | 4.2% | 2.94µM* | -13.8 | 4.8
Nc1nc(COc2ccccc2)cs1 | 0.5% | 36.9% | -9.8% | / | 33.6 | 14.0
Cc1ccsc1CCNC(=O)C1CCC(=O)N(CCc2cccc(F)c2)C1 (stereo not given) | / | ? | -14.9% | 17.7% | 119.9* | 45.9*
COc1ccc(N=C2SC(CC(=O)Nc3ccccc3)C(=O)N2CCN2CCOCC2)cc1 (stereo not given) | -5.5% | -2.2% | / | -5.3% | 5.4 | -3.2
COc1cccc(N2CC(O)Cn3c2nc2c3c(=O)[nH]c(=O)n2C)c1 (stereo not given) | 3.2% | 3.8% | -0.8% | -0.6% | -11.7 | -1.9
CCOC(=O)c1[nH]c2ccccc2c1NC(=O)C(C)(C)C | 0.1% | ? | -5.8% | / | -1.4 | -1.0
Cc1cc(/C=N/NC(=O)c2ccc(O)cc2)c(C)n1CC(C)C | 2.3% | -19.0% | 2.4% | 0.0% | 82.0* | 47.8*
COc1ccc(C2c3[nH]c4ccccc4c3CCN2C(=O)c2ccc(=O)n(C)n2)c(F)c1 (stereo not given) | -6.8% | -2.6% | 11.8% | ? | 34.0 | 26.2*
COc1ccc(OCC(=O)Nc2nonc2NC(=O)COc2ccc(OC)cc2)cc1 | 0.9% | 9.28µM* | -3.2% | 57.9% | 10.4 | 10.1
COc1ccc(-n2sc3ccc(F)cc3c2=O)cc1 | / | 144.2% | / | 4.15µM* | / | /
COc1ccc(C2=NN(CN3C(=O)C(=O)c4ccccc43)C(c3cccc([N+](=O)[O-])c3)C2)cc1 (stereo not given) | -3.5% | -22.3% | 4.0% | ? | 117.3* | 12.7*
COc1ccc(-c2nc(-c3cccnc3)no2)cc1OC | 1.9% | 52.9% | -7.5% | 64.0% | 46.9* | 39.1*
COc1ccc(CCN(C)C(=O)CN2C(=O)c3ccccc3S2(=O)=O)cc1OC | 5.3% | / | 1.6% | -7.7% | 30.9 | 6.9
CN1CCN(NC(=O)c2cc(S(=O)(=O)Nc3ccc(Cl)cc3)ccc2Cl)CC1 | -4.9% | 9.8% | 2.6% | 3.7% | -11.5 | 8.2
O=C(COc1ccc(Cl)cc1)NNC(=O)CSc1nncs1 | 5.9% | 16.9% | / | 0.0% | 4.9 | -5.1
C[C@@H]1CCC(=O)N(C[C@@H](C)CSc2ccccc2)CC1 | 3.5% | -16.7% | -19.8% | 79.2% | 5.7 | 1.0
COc1ccc(-c2ccc(CCC(=O)O)n2-c2ccccc2O)cc1 | -8.0% | -5.3% | -40.8% | 31.0% | 78.7* | 47.5*
Cc1ccc2nc(SCC(=O)N3CCCCC3)nc(=O)n2c1 | / | -33.5% | / | 13.4% | / | /
COc1ccc(OC)c(N(CC(=O)N2CCCC2)S(C)(=O)=O)c1 | 7.5% | -4.6% | -5.9% | -3.3% | 10.8 | -1.7
CN(C(=O)c1cccc(NC(=O)c2ccco2)c1)c1ccccc1 | 4.5% | ? | 7.6% | -6.8% | / | 1.3
CC1(C)Cc2ccccc2-c2nnc(SCc3ccccc3)n21 | 2.0% | i | -5.1% | ? | 17.8 | 11.0*
OCC1CCN(Cc2nc(Cc3ccccc3Cl)no2)CC1 | 1.1% | ? | -0.8% | 2.4% | 23.5 | 12.4*
SMILES | Giardia FBPA inh | Pf growth 96h | NS1 inh | Pf growth 48h | Shiga toxin inh | Cycloheximide cs
CC(=O)c1sc(NC(=O)CCN2C(=O)c3ccccc3C2=O)nc1C | 2.9% | -19.3% | 5.8% | 3.3% | -13.4 | -1.0
O=C(Nc1cccc(S(=O)(=O)N2CCOCC2)c1)c1c2c(nc3ccccc13)CCC2 | -3.6% | ? | 3.98µM* | ? | 8.7 | -5.6
Fc1ccc(-c2csc(-c3cccnc3)n2)cc1F | 20.8% | 0.0% | -86.3% | / | 60.9* | 22.5
COc1cc(C(C)=O)ccc1OCC(=O)Nc1ccccc1N1CCCC1 | / | 10.4µM* | -39.5% | -23.5% | 9.2 | -1.0
CCOc1ccccc1N=CC1=C(O)CC(c2ccccc2)CC1=O (stereo not given) | 0.2% | -26.1% | 2.7% | 4.7% | 1.8 | -1.1
COc1ccc(C2NCc3ccccc3-n3cccc32)cc1 (stereo not given) | -10.7% | -3.4% | -0.6% | / | -17.6 | -4.8
O=C(N/N=C/c1ccc(-n2ccnc2)cc1)c1cccs1 | 14.1% | 46.6% | -2.2% | 43.8% | 84.7* | 44.8*
CCOC(=O)N1CCN(S(=O)(=O)N2CCCC(C(=O)NCCCN3CCCCC3)C2)CC1 (stereo not given) | / | 30.9% | 2.9% | 6.4% | -10.0 | -1.6
O=C(O)c1ccc(Cl)c(S(=O)(=O)Nc2ccccc2Cc2ccccc2)c1 | 14.2% | 13.3% | 22.4% | 12.4% | -5.4 | -1.6
CCN(Cc1ccncc1)Cc1cn[nH]c1-c1cc(OC)c(OC)c(OC)c1 | 0.0% | 9.28µM* | 1.4% | ? | -13.0 | -2.1
CCOc1cc(C2CC(=O)NC3=C2C(=O)C(C(=O)OC)C(C)C3)cc(Br)c1O (stereo not given) | -7.8% | 23.3% | 1.8% | 1.47µM* | 30.1 | -1.8
O=C(OCC(=O)N1CCOCC1)c1ccc(Cl)cc1[N+](=O)[O-] | -6.2% | 21.0% | -5.9% | 6.3% | 46.7* | 23.8*
COC(=O)c1ccc(NC(=O)COc2ccc(C3C(C#N)=C(N)Oc4c3ccc3ccccc43)cc2OC)cc1 (stereo not given) | -0.3% | ? | ? | ? | 3.6 | 7.9
Cn1c(=O)c2c(ncn2CCN(CCO)Cc2ccccc2)n(C)c1=O | -3.0% | 7.38µM* | 10.1% | 6.6% | -29.4 | 6.0
NS(=O)(=O)c1ccc(CNC(=O)/C=C/c2c(F)cccc2Cl)cc1 | -3.4% | -7.4% | 0.5% | 7.4% | 11.7 | -3.8
Cc1ccc(-c2csc(NC(=S)NC(=O)/C=C/c3ccco3)n2)cc1 | / | 23.3% | 10.5% | 47.4% | 32.8 | 11.6
COc1ccc(C(NC(=O)/C=C/c2ccco2)c2ccc(OC)c(OC)c2)cc1OC | 8.8% | ? | 4.3% | -0.6% | 11.3 | 13.7
O=C(COC(=O)/C=C/c1ccc(S(=O)(=O)N2CCOCC2)cc1)NC1CCCCCCC1 | -0.8% | 36.5% | / | -5.4% | -6.3 | -1.0
CCOc1ccccc1N(CC(=O)NCCSc1ccccn1)S(=O)(=O)c1ccccc1 | -1.6% | ? | -25.6% | 14.7µM* | -6.3 | 1.0
Cc1cc2nc(-c3ccc(SCC(=O)Nc4nccs4)nc3)[nH]c2cc1C | 2.3% | ? | 1.6% | 0.0% | 15.3 | 39.0*
COC(=O)c1ccc(NC(=O)c2ccccc2CC[N+](=O)[O-])cc1 | 0.9% | 22.0% | / | 5.8% | 60.7 | 12.2
O=C(Nc1ccc2oc(-c3ccncc3)nc2c1)c1ccccc1F | -9.3% | ? | -24.9% | 15.4% | 62.6* | 12.7
Cc1ccc(N(C)C(=O)n2cnc3ccccc32)cc1 | -1.5% | 9.28µM* | -0.2% | 3.7µM* | 2.5 | 15.3
